Experimental findings from PubChem BioAssay AID1362 (SRMLSC, 2008) are described below.

A short description of this assay: growth inhibition of WT strain, primary screen, mitochondrial fusion inhibitor project, WT and mutant strains, chemical genetic (AID 1362). The settings on record: mitochondrial fusion phenotypic screen, at 10 µM.
Setting [1] is: WT strain, growth inhibition, stronger effect = higher value.

Out of some 190,000 compounds screened, about 4,000 (2.1%) were called active. The sample holds actives, similar compounds and a random draw of the others, so the mix is not that of the screen. Rule as the data show it: active = inhibition above about 58%; inactive = the rest, inconclusive results apart; tested in S. cerevisiae.

With `O=C(C1CCN(C2CCN(Cc3cccc4c3OCO4)CC2)CC1)N1CCOCC1`, the inhibition reads like this: under setting [1], 5.02% (inactive); (mutant strain inhibition) 2.36%.

Take `O=C(COc1ccccc1[N+](=O)[O-])NC1CC1`: the inhibition was -0.95% (inactive) under setting [1] and 8.16% (mutant strain inhibition).

For `CCCCc1nnc(NC(=O)CSc2nc(N)cc(=O)[nH]2)s1`, the inhibition under setting [1] is -9.03% (inactive) and the inhibition (mutant strain inhibition) was -14.2%.

As for `COc1cc(NC(=O)c2ccccc2NS(=O)(=O)c2ccc(Cl)s2)cc(OC)c1`, the inhibition under setting [1] was 67.2% (active) and the inhibition (mutant strain inhibition) stood at 46.5%.

For `CCOC(=O)Cc1csc(NC(=O)CSc2ccc(Br)cc2)n1`, the inhibition by setting is: under setting [1], 31.2% (inactive); (mutant strain inhibition) 25.6%.

In the case of `COC(=O)C1=C(N)Oc2c(oc(CO)cc2=O)C1c1c(F)cccc1Cl` (stereo not drawn), the inhibition is -8.54% (inactive) under setting [1] and -4.27% (mutant strain inhibition).

With `CCNC(=S)NNC(=O)c1ccc2ncccc2c1`, the inhibition is, setting by setting: under setting [1], -18.5% (inactive); (mutant strain inhibition) -0.98%.

Regarding `CCOc1cc(CNn2c(C)nnc2SCC(=O)NC(C)(C)C)ccc1OCC(=O)NC(C)(C)C`, the inhibition under setting [1] is -19.6% (inactive) and the inhibition (mutant strain inhibition) was determined as 0.2%.

On to `CN(C)S(=O)(=O)N1CCN(c2ccc([N+](=O)[O-])cc2)CC1`, for which the inhibition by setting is: under setting [1], -1.29% (inactive); (mutant strain inhibition) -1.53%.

`O=C(CN1CCN(C2CCCCC2)CC1)Nc1ccccc1N1CCCCC1`: the inhibition under setting [1] was 6.93% (inactive) and the inhibition (mutant strain inhibition) was 0.36%.

Regarding `Cc1ccc(Nc2ccccc2N)cc1`, the inhibition under setting [1] was 48.4% (inactive) and the inhibition (mutant strain inhibition) is 33.4%.

Consider `CC(CC(=O)O)C(=O)c1ccc(Cl)c([N+](=O)[O-])c1` (stereo not drawn), for which the inhibition was -16.5% (inactive) under setting [1] and -4.59% (mutant strain inhibition).

Turning to `CC1(C)CC2CC(C)(CN2c2ncnc3ccc(Br)cc23)C1` (stereo not drawn), the inhibition was 64.4% (active) under setting [1] and 47.6% (mutant strain inhibition).

For `COc1ccc(-c2csc(NC(=O)c3ccc(N4C(=O)CCC4=O)cc3)n2)cc1OC`, the inhibition under setting [1] was 7.99% (inactive) and the inhibition (mutant strain inhibition) is 3.27%.

Take `CCCc1ccc(OCC(=O)NNC(=S)NC(=O)c2ccco2)cc1`: the inhibition by setting is: under setting [1], 87.8% (inactive); (mutant strain inhibition) 88.2%.

Consider `Cc1ccc(Nc2cc(C)nc3c(C)ccc([N+](=O)[O-])c23)cc1`, for which the inhibition under setting [1] is 64.8% (active) and the inhibition (mutant strain inhibition) is 56.9%.

For `CNC(=O)CN1C(=O)c2ccccc2S1(=O)=O`, the inhibition was 12.2% (inactive) under setting [1] and -7.85% (mutant strain inhibition).

As for `O=C(COc1ccc(Cl)cc1)N1CCN(c2cccc(C(F)(F)F)c2)CC1`, the inhibition runs as follows: under setting [1], 59.2% (active); (mutant strain inhibition) 27.3%.

For `O=C1COc2ccc(NC(=O)N3CCN(c4ccc(F)cc4)CC3)cc2N1`, the inhibition under setting [1] was 74.7% (active) and the inhibition (mutant strain inhibition) was 0.98%.

Consider `Cc1ccc(S(=O)(=O)Cc2cc(-c3ccc(Cl)cc3)no2)cc1`, for which the inhibition under setting [1] is 17.1% (inactive) and the inhibition (mutant strain inhibition) was 12.1%.

Turning to `NS(=O)(=O)c1ccc(NC(=S)Nc2ccc(Br)c(Cl)c2)cc1`, the inhibition reads like this: under setting [1], 82.6% (active); (mutant strain inhibition) 54.2%.

In the case of `O=C(CSc1ccc(-c2ccccc2)nn1)NCC1CCCO1` (stereo not drawn), the inhibition is, setting by setting: under setting [1], -2.54% (inactive); (mutant strain inhibition) 0.5%.

On to `C=CCN(CC=C)C(=O)COC(=O)c1n[nH]c2ccccc12`, for which the inhibition is, setting by setting: under setting [1], 3.05% (inactive); (mutant strain inhibition) 3.34%.

Consider `CC(=O)Nc1ccc(NC(=S)NC(=O)/C=C/c2ccccc2)cc1`, for which the inhibition was -1.35% (inactive) under setting [1] and -0.82% (mutant strain inhibition).

In general, inhibition refers to the drop in the measured response relative to a control, in per cent.
